In all, about 5,500 compounds went through this assay and about 2,000 (36%) were called active. Inconclusive results (about 18%) are left out. No stated cut-off is given here; in the data, active means normalized growth mostly below about 0.91 (no sharp cut-off); inconclusive means no clear call, values can overlap the other calls; inactive means mostly above about 0.92. This is one part of the list.
Assay: chemical genetic growth profiling, strain panel (AID 1159580);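 further: tested at 20 µM; growth read once vehicle control cultures reached saturation at 30 °C; 1 = growth at the plate median or of vehicle wells; lower values mean less growth of the strain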
Settings: S. cerevisiae deletion strains, growth OD
[1] = locus YAR019C, strain CDC15, hits give low values
[2] = locus YBL105C, strain PKC1, hits give low values
[3] = locus YBR135W, strain CKS1, hits give low values
[4] = locus YBR136W, strain MEC1, hits give low values
[5] = locus YBR160W, strain CDC28, hits give low values
[6] = locus YDL017W, strain CDC7, hits give low values
[7] = locus YDL028C, strain MPS1, hits give low values
[8] = locus YDL101C, strain DUN1, hits give low values
[9] = locus YDL108W, strain KIN28, hits give low values
[10] = locus YDL132W, strain cdc53, hits give low values
[11] = locus YDL214C, strain PRR2, hits give low values
[12] = locus YDR052C, strain DBF4, hits give low values
[13] = locus YDR054C, strain cdc34, hits give low values
[14] = locus YDR226W, strain ADK1, hits give low values
[15] = locus YDR477W, strain SNF1, hits give low values
[16] = locus YER123W, strain YCK3, hits give low values
[17] = locus YER133W, strain GLC7, hits give low values
[18] = locus YFL009W, strain cdc4, hits give low values
[19] = locus YFL029C, strain CAK1, hits give low values
[20] = locus YFR003C, strain YPI1, hits give low values
[21] = locus YFR019W, strain FAB1, hits give low values
[22] = locus YFR028C, strain CDC14, hits give low values
[23] = locus YGR040W, strain KSS1, hits give low values
[24] = locus YGR052W, strain FMP48, hits give low values
[25] = locus YGR092W, strain DBF2, hits give low values
[26] = locus YHR030C, strain SLT2, hits give low values
[27] = locus YHR079C, strain IRE1, hits give low values
[28] = locus YHR082C, strain KSP1, hits give low values
[29] = locus YHR205W, strain SCH9, hits give low values
[30] = locus YIL147C, strain SLN1, hits give low values
[31] = locus YJL095W, strain BCK1, hits give low values
[32] = locus YJL128C, strain PBS2, hits give low values
[33] = locus YJL157C, strain FAR1, hits give low values
[34] = locus YJR016C, strain ILV3, hits give low values
[35] = locus YJR066W, strain TOR1 (second series), hits give low values
[36] = locus YJR066W, strain TOR1, hits give low values
[37] = locus YKL048C, strain ELM1, hits give low values
[38] = locus YKL067W, strain YNK1, hits give low values
[39] = locus YKL101W, strain HSL1, hits give low values
[40] = locus YKL193C, strain SDS22, hits give low values
[41] = locus YKL203C, strain TOR2, hits give low values
[42] = locus YLR113W, strain HOG1, hits give low values
[43] = locus YLR133W, strain CKI1, hits give low values
[44] = locus YLR403W, strain SFP1, hits give low values
[45] = locus YML070W, strain DAK1, hits give low values
[46] = locus YMR001C, strain CDC5, hits give low values
[47] = locus YMR205C, strain PFK2 (second series), hits give low values
[48] = locus YMR277W, strain FCP1, hits give low values
[49] = locus YNL006W, strain LST8, hits give low values
[50] = locus YNL020C, strain ARK1, hits give low values
[51] = locus YNL161W, strain CBK1, hits give low values
[52] = locus YNL183C, strain NPR1, hits give low values
[53] = locus YNL207W, strain RIO2, hits give low values
[54] = locus YNL222W, strain SSU72, hits give low values
[55] = locus YNL307C, strain MCK1 (second series), hits give low values
[56] = locus YOL078W, strain AVO1, hits give low values
[57] = locus YOL136C, strain PFK27, hits give low values
[58] = locus YOR061W, strain CKA2, hits give low values
[59] = locus YOR119C, strain RIO1, hits give low values
[60] = locus YOR231W, strain MKK1, hits give low values
[61] = locus YOR329C, strain SCD5, hits give low values
[62] = locus YPL031C, strain PHO85, hits give low values
[63] = locus YPL153C, strain RAD53, hits give low values
[64] = locus YPL204W, strain HRR25, hits give low values
[65] = locus YPL209C, strain IPL1, hits give low values
[66] = locus YPL256C, strain CLN2, hits give low values
[67] = locus YPR025C, strain CCL1, hits give low values
[68] = locus YPR106W, strain ISR1, hits give low values
[69] = locus YPR111W, strain DBF20, hits give low values
[70] = strain NNK1, hits give low values
[71] = strain TSCII, hits give low values

Measured: normalized growth

COc1ccc(C(CC(=O)c2ccccc2)Sc2ccccc2N)cc1OC (configuration not stated)
inactive: [1] 0.977 | [2] 0.971 | [3] 0.98 | [4] 0.972 | [5] 0.98 | [6] 0.972 | [7] 0.979 | [8] 0.976 | [9] 0.974 | [10] 0.987 | [11] 0.948 | [12] 0.974 | [13] 0.971 | [14] 0.979 | [15] 0.958 | [16] 0.935 | [17] 0.954 | [18] 0.981 | [19] 0.966 | [20] 0.972 | [21] 0.963 | [22] 0.967 | [23] 0.946 | [24] 1.02 | [25] 0.959 | [26] 0.921 | [27] 0.95 | [28] 0.985 | [29] 0.935 | [30] 0.965 | [31] 0.947 | [32] 0.944 | [33] 0.965 | [34] 0.985 | [35] 1 | [36] 0.955 | [37] 0.977 | [38] 0.946 | [39] 0.927 | [40] 0.979 | [41] 0.99 | [42] 0.898 | [43] 0.952 | [44] 0.934 | [45] 0.941 | [46] 0.965 | [47] 0.958 | [48] 0.983 | [49] 0.984 | [50] 0.961 | [51] 0.978 | [52] 0.966 | [53] 0.975 | [54] 0.979 | [55] 0.974 | [56] 0.98 | [57] 0.955 | [58] 0.934 | [59] 0.962 | [60] 0.937 | [61] 0.971 | [62] 0.957 | [63] 0.978 | [64] 0.993 | [65] 0.984 | [66] 0.899 | [67] 0.976 | [68] 0.967 | [69] 0.979 | [70] 0.968 | [71] 0.973

Cc1cc(C)cc(Sc2ccc3nnc(-c4ccccc4)n3n2)c1
inactive: [1] 0.983 | [2] 0.988 | [3] 0.984 | [4] 0.977 | [5] 0.988 | [6] 0.986 | [7] 1 | [8] 0.973 | [9] 0.993 | [10] 0.977 | [11] 0.998 | [12] 0.986 | [13] 0.975 | [14] 0.982 | [15] 0.99 | [16] 0.972 | [17] 0.978 | [18] 0.979 | [19] 0.984 | [20] 0.991 | [21] 0.962 | [22] 0.987 | [23] 0.991 | [24] 1.09 | [25] 0.977 | [26] 1.08 | [27] 1.07 | [28] 1.07 | [29] 0.988 | [30] 1 | [31] 1.06 | [32] 0.933 | [33] 0.982 | [34] 0.979 | [35] 0.942 | [36] 1.11 | [37] 0.979 | [38] 0.999 | [39] 0.986 | [40] 0.983 | [41] 1.06 | [42] 0.978 | [43] 0.998 | [44] 1 | [45] 0.983 | [46] 0.981 | [47] 0.997 | [48] 0.986 | [49] 0.998 | [50] 1 | [51] 0.986 | [52] 1.1 | [53] 0.989 | [54] 0.983 | [55] 0.995 | [56] 0.992 | [57] 0.995 | [58] 0.986 | [59] 0.993 | [60] 1.05 | [61] 0.985 | [62] 0.978 | [63] 0.944 | [64] 0.965 | [65] 0.985 | [66] 1.04 | [67] 0.984 | [68] 0.977 | [69] 0.982 | [70] 0.98 | [71] 0.982
